Measurements taken from PubChem BioAssay (NCI).
Compounds without any hit were thinned out: in the full panel of roughly 83,000, 20% have a hit.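 Step 1: grow cells in 96-well plates. Step 2: add test compound at a single concentration. Step 3: incubate 48 h. Step 4: record percent growth.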 Values without a mark were called inactive. Calls of active or inactive are those of the source. The calls were made as follows: active = growth percent below 10; inactive = the rest.

Columns and labels:
Assay in all cases: NCI-60 one-dose screen, 48 h (100 = growth as untreated, 0 = no growth, -100 = all killed)
Conditions in all cases: 10 µM unless noted
NCI-H23 lung = tested on: NCI-H23 lung
NCI-H226 lung = tested on: NCI-H226 lung
NCI-H322M lung = tested on: NCI-H322M lung
HOP-62 NSCLC = tested on: HOP-62 NSCLC
NCI-H460 lung = tested on: NCI-H460 lung
HOP-92 NSCLC = tested on: HOP-92 NSCLC
NCI-H522 lung = tested on: NCI-H522 lung
A549/ATCC NSCLC = tested on: A549/ATCC NSCLC
786-0 renal = tested on: 786-0 renal
COLO 205 colon = tested on: COLO 205 colon

Row | Compound | growth (NCI-H23 lung) | growth (NCI-H226 lung) | growth (NCI-H322M lung) | growth (HOP-62 NSCLC) | growth (NCI-H460 lung) | growth (HOP-92 NSCLC) | growth (NCI-H522 lung) | growth (A549/ATCC NSCLC) | growth (786-0 renal) | growth (COLO 205 colon)
1 | Fc1cnccc1C1CC(c2ccc(N3CCNCC3)cc2)=NN1 (stereo not given) | 83.8% | 82.9% | 89.3% | 83.2% | 94.9% | 72.4% | 81.9% | 76.2% | 111% | 95.7%
2 | Nc1nc2ccc(-c3nc4ccc5[nH]ncc5c4c4c3CCCC4)cc2s1 | 100% | 112% | 101% | 101% | 107% | 106% | 86.8% | 91.8% | 108% | 106%
3 | CCOC(=O)n1cc(-c2nonc2-c2cn(C(=O)OCC)c3ccc(Br)cc23)c2ccccc21 | 67.9% | 79.4% | 70% | 72.3% | 81.6% | 63.2% | 70.6% | 74.4% | 90.6% | 84.2%
4 | COc1ccc(Nc2nc(-c3cc(O)c(C)c(C)c3O)cs2)cc1 | 78.1% | 96.3% | 90.9% | 69.9% | 39% | 90.5% | 34.8% | 58% | 102% | 115%
5 | CCn1cc(C(=O)NNC(=S)Nc2ccc(C)cc2)c(=O)c2ccc(C)nc21 | 102% | 90.1% | 80.4% | 108% | 101% | 95.1% | 97.3% | 91.6% | 102% | 116%
6 | Nc1ncnc2c1C(c1ccc(Br)cc1)c1sc3c(F)cccc3c1O2 (stereo not given) | 88.5% | 81.5% | 95.9% | 90.1% | 92.1% | 91.7% | 84.2% | 99.3% | 99.9% | 106%
7 | COCCn1cc(-c2csc(-c3cn(C)c4ccc(Br)cc34)n2)c2cccnc21 | 76.1% | 86.4% | 74.2% | 70.8% | 26.8% | 65.3% | -35.7% (active) | 40.2% | 19.8% | 46.6%
8 | N#Cc1c(-c2ccccc2)[nH]c2ncc(-c3ccccc3)n2c1=O | 76.9% | 86.3% | 88.6% | 75.6% | 91.1% | 80.7% | 76.9% | 90.6% | 92.3% | 94.7%
9 | O=C1/C(=C\c2ccc3nccnc3c2)SC(=S)N1CCc1ccc(O)cc1 | 98.2% | 96% | 103% | 108% | 102% | -3.77% (active) | 65.9% | 101% | 60.6% | 119%
10 | COc1ccccc1N1CCCCC1 | 102% | 104% | 108% | 90.4% | 109% | 104% | 93.8% | 101% | 95.8% | 113%
11 | NC(N)=NCCCCCNc1noc(Cc2c[nH]c3cc(Br)ccc23)n1 | 64% | 63.2% | 77.3% | 58.3% | 68% | 16.2% | 47.8% | 65.3% | 91.7% | 64.7%
12 | Cc1ccc(C[P+](c2ccccc2)(c2ccccc2)c2ccccc2)cc1 | -9.16% (active) | 16.1% | 38.8% | 13.5% | 3.04% (active) | -0.267% (active) | 10.3% | 26.9% | 25.6% | -15.5% (active)
13 | CCOC(=O)C1=C(N)Oc2c(sc3c(F)cccc23)C1c1ccc(O)cc1 (stereo not given) | 30.8% | 55.2% | 67.5% | 55.4% | 30.4% | 34.6% | 26.9% | 40.5% | 59.6% | 79.5%
14 | Cc1ccc2c(c1)=C/C(=C\c1cc(-c3ccccc3)oc1O)C(=O)N=2 | 95.3% | 106% | 104% | 101% | 113% | 87.4% | 97.4% | 105% | 91.4% | 108%
15 | O=C(Nn1c2c(sc1=NC1CC1)C(=O)c1ccccc1C2=O)c1cc2ccc1CCc1ccc(cc1)CC2 | 9.63% (active) | 64.9% | 96% | 54.1% | 53.9% | 95.5% | 37.3% | 67.7% | 68.6% | 96.3%
16 | CC(=O)N1N=C(c2ccc(Nc3nc(Nc4ccccc4)nc(Nc4ccccc4)n3)cc2)CC1c1cccc([N+](=O)[O-])c1 (stereo not given) | 94.6% | 113% | 96.2% | 78.8% | 107% | 56.8% | 104% | 93.3% | 89.9% | 88.1%
17 | COc1ccc(-c2nc3c(ncc4ccc(=O)[nH]c43)s2)cc1 | 78.8% | 76.1% | 77.7% | 90.2% | 40.8% | 87.7% | 85.3% | 56.1% | 88.3% | 83.6%
18 | COc1cc(C2c3cc(OC(C)=O)c(OC)cc3CC3C(=O)OCC32)ccc1OC(C)=O (stereo not given) | 105% | 107% | 115% | 91.8% | 109% | 53.7% | 105% | 104% | 96.4% | 119%
19 | CCC1=C[C@@H]2C[C@]3(C(=O)OC)c4[nH]c5ccccc5c4CC[N@+](CC(=O)Nc4cc5c(cc4OC)N(C)[C@H]4[C@@](O)(C(=O)OC)[C@H](OC(C)=O)[C@]6(CC)C=CCN7CC[C@]54[C@@H]76)(C2)[C@H]13 | 104% | 98.7% | 102% | 99.5% | 109% | 88% | 92.4% | 100% | 99.1% | 104%
20 | CN(C)CCNC(=O)c1ccc(-c2nc3ccc4[nH]ncc4c3c3c2C2CCC3C2)cc1 (stereo not given) | 32.2% | 49.3% | 58.8% | 46.6% | 11.8% | 101% | -28.8% (active) | 14.2% | 28.3% | 18.6%
21 | COc1ccc(-c2nc3cc(C(=O)NCc4ccccc4)ccc3n2C2CCCCC2)cc1 | 99.6% | 102% | 81% | 90.1% | 72.2% | 92.8% | 76.8% | 74% | 70.8% | 64.7%
22 | O=C(Nc1cccc(-c2ccc(Cl)c(C(F)(F)F)c2)c1)C1CCN(Cc2cccc3cccnc23)CC1 | 48.2% | 45.9% | 35.5% | 62.3% | -87.2% (active) | 30.2% | -53% (active) | -30.8% (active) | 31.9% | -72.2% (active)
